This is a sample that favours compounds with a hit; in the whole collection about 14% have one here.
NS1 function inh – influenza NS1 inhibition | Potency, µM (doses to about 46.1 µM), for inactives: top-dose activity, positive = more growth | 270,000 compounds, 0.4% hits; calls by dose curve; also: potency is read from the fitted curve at half-maximal effect; actives are rising curves; nearly all actives have a fitted effect of over 50% in size
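Read-out: OD600 growth recovery of NS1-expressing budding yeast. Cells grown overnight at 30C in -URA glucose medium, washed, resuspended and diluted 1:100 in 2% galactose assay medium, pH 6.0. Same strain lacking NS1 served as positive control.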
Cycloheximide cs – affects cycloheximide protein synthesis inhibition readout, counter-screen. cell reporter, cycloheximide protein synthesis inhibition counterscreen. max response, %. 300,000 compounds, 12% hits. AID 2314; in the data active = max response mostly above about 13%, no sharp cut-off; inactive = mostly below about 14%; also: read at 38.3 µM for the half of the compounds with a filed dose; 0% is about no effect
Shiga toxin inh – inhibitors of Shiga toxin in Vero cells | inhibition, % at 38.7 µM | 290,000 compounds, 9.2% hits | Vero cells, Shiga toxin protein synthesis inhibition reporter; in the data active = inhibition mostly above about 28%, no sharp cut-off; inactive = mostly below about 43%; also: 0% is about no effect
LmPK inhibitor – inhibitors of Leishmania mexicana pyruvate kinase. Potency, µM (highest dose often 57.5 µM), for the others: top-dose activity change, negative = inhibition, actives largely listed as inhibitors. purified LmPK, Kinase-Glo ATP luminescence, 1 h. AID 1721. 290,000 compounds, 0.37% hits. Q27686; also: potency is read from the fitted curve at half-maximal effect; % is scaled to controls: 0 for no effect and ±100 for the full control effect
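Kinase-Glo luminescence read after 1 h RT reaction of 0.1 nM LmPK with 0.5 mM PEP and 0.1 mM ADP. Activity scaled between uninhibited and enzyme-free controls.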
Giardia FBPA inh – inhibitors of Giardia lamblia fructose-1,6-bisphosphate aldolase. A8B2U2. purified Giardia FBPA. Potency, µM (top dose mostly 59.6 µM), for the others: at the highest dose activity, negative = inhibition, usual class: inhibitors. 290,000 compounds, 0.71% hits. AID 2451; also: potency is read from the fitted curve at half-maximal effect; % is scaled to controls: 0 for no effect and ±100 for the full control effect; nearly all actives have a fitted effect of over 55% in size
Target sequence (A8B2U2 whole entry, looked up): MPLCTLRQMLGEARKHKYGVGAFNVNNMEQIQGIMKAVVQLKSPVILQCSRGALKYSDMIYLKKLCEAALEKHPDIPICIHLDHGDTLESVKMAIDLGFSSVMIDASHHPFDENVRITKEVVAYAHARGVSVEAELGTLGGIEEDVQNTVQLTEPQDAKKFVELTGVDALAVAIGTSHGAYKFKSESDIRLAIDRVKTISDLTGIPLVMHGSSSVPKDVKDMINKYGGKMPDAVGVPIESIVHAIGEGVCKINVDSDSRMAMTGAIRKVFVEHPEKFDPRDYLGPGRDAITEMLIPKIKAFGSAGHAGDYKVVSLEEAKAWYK
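40 nM FBPA preincubated 10 min at RT with compound (up to 57.5 uM final), then substrate plus GAPDH/TPI/NAD/arsenate coupling and diaphorase/resazurin added. Fluorescence read after 20 min at RT, 525/598 nm.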
* hit, by the source's call; u = inconclusive; x = no result shown; [ ] = dose if it differs, or a comment. Unless noted, calls follow the shape of the dose curve; as a rule, active = well fitted curve in the direction sought with a large enough effect; inconclusive = small, poorly fitted or top-dose-only effect, or another doubt; inactive = no such curve, though single readings can be large; an effect the other way counts as inactive or inconclusive.

SMILES | NS1 function inh | Cycloheximide cs | Shiga toxin inh | LmPK inhibitor | Giardia FBPA inh
O=C1CCC(C(=O)N2CCc3ccccc3C2)CN1CCCN1CCOCC1 (stereo not drawn) | 8% | -1 | -4 | -11% | x
COc1ccc(C2C(C(=O)c3ccco3)=C(O)C(=O)N2CC2CCCO2)c(OC)c1 (stereo not drawn) | 5% | 2 | -7 | -2% | -11%
CCC(=O)NCCc1nc2cc(NC(=O)c3ccccc3OC)ccc2n1C | 0% | 43* | 25 | -4% | 0%
CCCOc1ccc(-c2c(C(=O)N/N=C/c3cccnc3)nnn2-c2nonc2N)cc1 | 13% | -6 | -12 | 13% | x
C/C(=N\Nc1nc(-c2ccccc2)cs1)c1cccs1 | 12% | 75* | 118* | -11% | -3%
COc1cccc(OCC(O)CNC(=O)c2oc3ccc(C)cc3c2C)c1 (stereo not drawn) | -39% | -2 | -7 | 4% | -7%
CC(=O)OC[C@@H]1O[C@H](C/C=N\O[C@@H](C)c2cc(-c3c(C)cc(C)cc3C)no2)C=C[C@@H]1OC(C)=O | x | x | x | x | 1%[12.9 µM]
Cc1ccc2nc(SCC(=O)c3ccc(O)cc3O)[nH]c2c1 | 17% | 46* | 49* | 5% | -8%
O=C(Nc1ccc2[nH]ccc2c1)c1ccccc1 | 2% | 27* | 32 | u | -8%
COc1ccc(OC)c(NC(=O)CCn2ccnc2)c1 | 0% | -3 | -7 | 7% | 13%
NC(=O)COC(=O)c1cc(-c2ccco2)nc2ccccc12 | -3% | 2 | -10 | -12% | -6%
O=C(Nc1ccc(CN2CCCCC2)cc1)c1ccc2c(c1)OCO2 | 4% | 20* | 34* | -3% | 1%
CSC1=NC(=O)/C(=C/c2ccc(SC)cc2)S1 | x | 31* | 96 | -23% | 11%
CC(C)(C)N(CC(=O)NC1CCCCC1)C(=O)CS(=O)CC(=O)Nc1ccc(F)cc1 (stereo not drawn) | -19% | -10 | -3 | 0% | 2%
COc1cc(NC(=O)C/C(C)=N/NC(=O)c2ccccn2)c(OC)cc1Cl | -3% | 44* | 72* | -4% | 12%
COc1cccc(C(=O)Nc2cccc(OCC(=O)O)c2)c1 | -2% | 9 | -20 | 35µM* | 2%
O=c1c2sc(-c3ccccc3)cc2nc2n1CCCCC2 | -35% | 53* | 56* | -11% | 1%
O=C(O)c1cccc(N/N=C/c2cccs2)c1 | 18% | 84* | 147* | -15% | 14%
CN(C)/C=N/C(=S)Nc1ccc(Br)cc1F | -33% | 49* | 52* | 1% | u
CC(C)C[C@@H](CC(=O)N[C@H](CC(=O)N[C@@H]1CCCC[C@H]1C(=O)N[C@H](CC(=O)N[C@@H](CCC(=O)O)CC(=O)O)CC(C)C)C(C)C)NC(=O)[C@@H]1CCCC[C@H]1N | x | x | x | x | -16%
C=CCOc1ccc(C2=NOC(C(=O)Nc3ccc4c(c3)OCCO4)C2)cc1 (stereo not drawn) | -14% | 7 | -5 | 6% | 2%
CCc1nnc(NS(=O)(=O)c2ccc(N/C=C/C(=O)c3ccc(C)cc3)cc2)s1 | 1% | 39* | 93* | 0% | 8%
CC(=O)Nc1nc2ccc(NC(=O)c3ccco3)cc2s1 | 10% | 45* | 55* | -3% | -3%
Cc1c(C(=O)c2ccccc2)c2ccccc2n1C | -80% | -6 | -12 | 3% | -11%
CC(=O)NC1=C(NC2CCS(=O)(=O)C2)C(=O)c2ccccc2C1=O (stereo not drawn) | -37% | 7 | -32 | -8% | u
SMILES | NS1 function inh | Cycloheximide cs | Shiga toxin inh | LmPK inhibitor | Giardia FBPA inh
CSc1ccc(/C=C(\C#N)C(=O)NC2CCCCC2)cc1 | -2% | 1 | -4 | -1% | 4%
CCCOc1cccc(C(=O)NC(=S)Nc2ccc(N3CCN(C)CC3)cc2)c1 | -1% | 7 | 13 | -2% | -2%
COc1ccccc1CN1CC[C@@]2(CCCN(C(=O)c3ccco3)C2)C1 | x | x | x | x | -7%
CC1(C)CC(=O)c2sc(NS(=O)(=O)Cc3ccccc3)nc2C1 | 7% | 27* | 41* | 8% | -4%
CCOCCCNc1nc2ccccc2[nH]1 | -1% | 12* | 34 | -5% | -16%
CS(=O)(=O)c1ccc2nc(NC(=O)c3ccc(NS(=O)(=O)c4cccc([N+](=O)[O-])c4)cc3)sc2c1 | 4% | -4 | -5 | 0% | 1%
CN1C(=O)CSc2ccc(NC(=O)N3CCc4ccccc43)cc21 | -89% | -2 | 25 | -4% | 4%
COCCNC(=O)C1CC(c2ccccc2[N+](=O)[O-])=NO1 (stereo not drawn) | 1% | -2 | -10 | 0% | 6%
Cc1ccccc1OCC(=O)Nc1ccc2c(c1)C(=O)c1ccccc1C2=O | 16% | 23* | 38* | -1% | -3%
CCOC(=O)CC(CC(C)=O)C(=O)OCC (stereo not drawn) | x | x | x | x | 0%
COc1cc(/C=C/c2nc(-c3ccccc3O)n[nH]2)cc(OC)c1OC | -6% | 19 | 4 | 6% | -19%
COc1ccc(C2CC(c3ccc4ccccc4c3)=NN2C(=O)COC(=O)C2CCC(=O)N2)cc1 (stereo not drawn) | x | 47* | 127* | 2% | -7%
CN(c1cccc(Cl)c1)S(=O)(=O)c1cccc(C(=O)Nc2ccc3c(c2)CCC3)c1 | u | 30* | 47* | -1% | 5%
Cc1ccc(C(=O)Nc2ccc3c(c2)CCC3)cc1 | -11% | 24 | 5 | u | -26%
NNc1nc2sc3c(c2c(=O)n1-c1ccccc1)CCCC3 | u | 23* | 75 | -5% | u
O=C(CNC(=S)NC(=O)c1ccccc1)c1ccccc1 | 15% | 23* | 44* | 2% | -1%
Cc1ccccc1-c1ccc(C(=O)Nc2cccc(F)c2)o1 | -107% | 47* | 50* | -2% | -17%
CCC(Oc1ccccc1OC)C(=O)N1CC(=O)Nc2ccccc21 (stereo not drawn) | 6% | -7 | 27 | -2% | -5%
Cc1nn(-c2cc(N3CCOCC3)ccc2[N+](=O)[O-])c(=O)c2ccccc12 | -1% | -4 | -18 | 7% | 0%
COc1ccc(OCC(NS(=O)(=O)c2ccc(-n3cnnn3)cc2)C(C)C)cc1 (stereo not drawn) | -11% | 12 | -8 | 11% | x
COc1ccc(C)cc1-n1cnnn1 | -2% | 1 | 6 | 1% | 3%
Cc1cccc(OCC(=O)Nc2ccc3c(c2)OCCO3)c1 | -37% | 62* | 111* | 1% | -1%
O=C(Nc1ccc(F)cc1)Nc1ccc(N2CCOCC2)c2nonc12 | 0% | 18* | 38 | -8% | -27%
Cn1c(-c2ccccc2)c(/C=N/NC(=O)c2ccc(O)cc2)c2ccccc21 | -5% | 34* | 87* | -2% | -11%
C=CCn1c(SCC(=O)NC2CCCC2)nnc1-c1cccnc1 | -1% | -2 | 23 | -3% | u
SMILES | NS1 function inh | Cycloheximide cs | Shiga toxin inh | LmPK inhibitor | Giardia FBPA inh
Cc1ccccc1OCC(=O)Nc1cccc(C(=O)O)c1 | 5% | 26* | 22 | -10% | 23%
CCOc1cc(CNc2ccc(N3CCOCC3)cc2)cc(Br)c1OCC | 7% | -3 | -12 | 4% | -14%
CC(C)C(=O)Nc1ccc(NC(=O)CCc2ccccc2)cn1 | -3% | 8 | 25 | -4% | -17%
O=C(Nc1ccccc1F)C1CC1c1ccccc1 (stereo not drawn) | -3% | 12 | 41* | 1% | 0%
Cc1ccc(NC2CCCN(C(=O)CSc3ccccn3)C2)cc1C (stereo not drawn) | 2% | 1 | -11 | -10% | x
CCN(CC)S(=O)(=O)c1ccc(NCC2COc3ccccc3O2)c([N+](=O)[O-])c1 (stereo not drawn) | 12% | 20* | 21 | 3% | -1%
CC(=O)Nc1ccc(-c2nc3ccc(NC(C)=O)cc3o2)cc1 | 0% | 34* | 79* | -2% | 0%
